Assay results: PubChem BioAssay AID2284104 (EPA ToxCast)
Calls of active or inactive are those of the source. How the source made its calls: active means hit-call score of the fitted dose curve at least 0.9, where 1 is the maximum; inactive means score below 0.9.

Molecular target: human PRAK CAMK Kinase, MAPKAPK5 (gene 8550) (UniProt Q8IW41)
Experiment: ERF_TW_ENZ_hMAPKAPK5: Eurofins (ERF) Enzymatic Radiometric [10 uM ATP] LeadHunter Assay for human PRAK CAMK Kinase
Protocol: ERF_TW_ENZ_hMAPKAPK5 is a biochemical, single-readout assay that uses extracted gene-proteins in a cell-free assay. Measurements were taken 0.5 hour after chemical dosing in a 96-well plate. See PRAK Human CAMK Kinase Enzymatic Radiometric Assay [10 uM ATP], Panlabs.ERF_TW_ENZ_hMAPKAPK5 is an assay component calculated from the ERF_TW_ENZ_hMAPKAPK5 assay. It is designed to measure enzyme activity using a type of enzyme reporter as detected by scintillation counting with radiometry technology.Data from the assay component ERF_TW_ENZ_hMAPKAPK5 was analyzed at the assay endpoint, ERF_TW_ENZ_hMAPKAPK5, in the positive analysis fitting direction relative to DMSO as the negative control and baseline of activity. Using a type of enzyme reporter, loss-of-signal activity can be used to understand changes in enzymatic activity as they relate to gene MAPKAPK5. To generalize the intended target to other relatable targets, this assay endpoint is annotated to the kinase intended target family, where the subfamily is serine/threonine kinase.
Human recombinant protein kinase PRAK expressed in insect Sf21 cells is used. Test compound is preincubated with 0.44 U/ml enzyme in modified MOPS buffer pH 7.2 for 15 minutes at 37C. […] An aliquot is removed and counted to determine the amount of [32P]PRAK substrate. […]

Chain of human PRAK CAMK Kinase, MAPKAPK5 (gene 8550) (Q8IW41 whole entry, looked up): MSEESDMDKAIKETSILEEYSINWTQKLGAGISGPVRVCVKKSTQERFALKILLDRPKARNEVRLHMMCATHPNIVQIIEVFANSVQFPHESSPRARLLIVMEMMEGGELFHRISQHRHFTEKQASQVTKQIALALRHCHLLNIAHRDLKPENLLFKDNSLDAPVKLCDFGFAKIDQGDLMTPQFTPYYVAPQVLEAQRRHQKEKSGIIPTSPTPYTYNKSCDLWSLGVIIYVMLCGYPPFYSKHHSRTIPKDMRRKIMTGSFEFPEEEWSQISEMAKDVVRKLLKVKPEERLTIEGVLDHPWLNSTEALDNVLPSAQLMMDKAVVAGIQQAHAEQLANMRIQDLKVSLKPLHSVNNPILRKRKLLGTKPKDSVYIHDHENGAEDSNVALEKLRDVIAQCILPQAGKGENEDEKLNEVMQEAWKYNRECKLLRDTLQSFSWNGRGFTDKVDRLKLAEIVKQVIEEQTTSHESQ

Row | Compound | AC50
1 | O=C(/C=C/c1ccc(O)cc1)CC(=O)/C=C/c1ccc(O)cc1 | 1.02 µM (active)
